Experimental data: PubChem BioAssay (Tox21)
Records with an inconclusive call do not appear. Values without a mark were called inactive. The source made the active and inactive calls. Calls come from the whole dose curve; as a rule, active = well fitted activation curve with a large enough effect in the signal ratio in the repeat runs (not every such curve was filed as active); inconclusive = weak or mixed curves, or effect the other way; inactive = no such curve, though single readings can be large or run the other way; the % refers to the signal ratio.

The molecules below were run against Glucocorticoid receptor (Homo sapiens) (UniProt P04150) (assay: qHTS assay to identify small molecule agonists of the glucocorticoid receptor (GR) signaling pathway (AID 720691)). Settings: GR-bla HeLa, beta-lactamase reporter ratio, 18 h; series mostly up to 62.4 µM; activation: at the top concentration.
Source text: U.S. Tox21 Program National Center for Advancing Translational Sciences [NCATS] NIH Chemical Genomics Center [NCGC] U.S. Environmental Protection Agency [EPA] National Institutes of Environmental Health Sciences [NIEHS] National Toxicology Program [NTP] U.S. Food and Drug Administration [FDA] Tox21 Assay Overview: The Glucocorticoid receptor (GR) is one of the members of the nuclear receptor family of ligand-dependent transcription factors. GR plays a critical role in carbohydrate, protein and lipid metabolisms and programmed cell death. CellSensor GR-bla HeLa cell line (Invitrogen) contains a beta-lactamase reporter gene under the control of the glucocorticoid response element stably integrated into HeLa cells, a cervical cancer cell line that expresses glucocorticoid receptor. The activation of the reporter gene under culture conditions can be detected by fluorescence intensity. This cell line has been used to screen the Tox21 10K compound library and to identify the compounds that activate the GR signaling.
Tox21 Assay Protocol Summary: The GR-bla HeLa cells were dispensed at 1500 cells/6 ul/well in 1536-well black wall/clear bottom plates using a Multidrop Combi (ThermoFisher Scientific, Waltham, MA) dispenser. After the assay plates were incubated at a 37 C/5% CO2 incubator for 4 hours, 23 nL of compounds dissolved in DMSO, positive controls or DMSO only was transferred to the assay plate by a pintool station (Kalypsys, San Diego, CA). The plates were incubated at 37 C for 18 hours. After 1 uL of LiveBLAzerTM B/G FRET substrate was added using a Flying Reagent Dispenser (Aurora Discovery, San Diego, CA), the plates were incubated at room temperature for 2 hours, and fluorescence intensity was measured by an Envision plate reader (PerkinElmer, Shelton, CT).
% is set by controls: 0 for no effect and ±100 for the full control effect.

Sequence of Glucocorticoid receptor (Homo sapiens) (P04150 whole entry, looked up): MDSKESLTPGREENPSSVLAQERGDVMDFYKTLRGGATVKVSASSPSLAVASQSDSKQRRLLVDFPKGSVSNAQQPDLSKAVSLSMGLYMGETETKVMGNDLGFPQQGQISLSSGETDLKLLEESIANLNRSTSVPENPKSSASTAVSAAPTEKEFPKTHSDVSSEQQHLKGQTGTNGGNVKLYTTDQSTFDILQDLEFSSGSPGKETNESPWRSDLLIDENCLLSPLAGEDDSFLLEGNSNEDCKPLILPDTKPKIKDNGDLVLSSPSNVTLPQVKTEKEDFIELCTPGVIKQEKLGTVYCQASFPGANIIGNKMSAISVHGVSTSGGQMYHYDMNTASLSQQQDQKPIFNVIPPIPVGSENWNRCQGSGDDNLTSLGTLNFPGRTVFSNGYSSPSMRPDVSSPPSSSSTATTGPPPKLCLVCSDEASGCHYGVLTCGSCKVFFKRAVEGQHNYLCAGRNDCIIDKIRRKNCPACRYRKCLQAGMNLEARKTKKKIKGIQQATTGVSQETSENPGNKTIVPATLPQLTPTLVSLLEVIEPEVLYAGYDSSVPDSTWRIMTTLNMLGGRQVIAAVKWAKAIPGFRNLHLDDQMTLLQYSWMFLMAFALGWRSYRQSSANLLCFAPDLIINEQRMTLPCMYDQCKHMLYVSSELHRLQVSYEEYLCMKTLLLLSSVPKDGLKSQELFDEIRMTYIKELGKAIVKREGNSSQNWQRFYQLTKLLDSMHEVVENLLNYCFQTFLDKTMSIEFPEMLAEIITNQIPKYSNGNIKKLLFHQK

Compound | activation | Potency
CC1=CC[C@H](CC=O)C1(C)C | 2.92% | –
C=CCOC(=O)c1ccc(C(=O)OCC=C)c(C(=O)OCC=C)c1 | 3.72% | –
C[N+](C)(C)CC(O)CCl (stereo not given) | -0.448% [at 79.2 µM] | –
O=c1[nH]c(=O)c2[nH]c(=O)[nH]c2[nH]1 | – | inactive
CNC(=O)NC | -1.3% [at 79.2 µM] | –
C[C@H](CCC(=O)O)[C@H]1CC[C@H]2[C@@H]3[C@H](O)C[C@@H]4C[C@H](O)CC[C@]4(C)[C@H]3C[C@H](O)[C@]12C | – | inactive
CCCCOC(=O)C(=O)OCCCC | 0.341% | –
CCC(=O)c1ccc(O)cc1 | -1.51% | –
Nc1ccc(/C=C/c2ccc(N)cc2S(=O)(=O)O)c(S(=O)(=O)O)c1 | 1.06% | –
CCCCCCCC[Si](OCC)(OCC)OCC | 2.2% | –
CC(=O)c1ccc2c(c1)CCCC2 | 0.523% | –
CN[C@@H]1[C@H](O)[C@H](NC)[C@H]2O[C@@]3(O)C(=O)C[C@@H](C)O[C@H]3O[C@@H]2[C@H]1O | -0.454% [at 29.2 µM] | –
Nc1cc(S(=O)(=O)O)ccc1S(=O)(=O)O | -1.3% | –
O=C(Nc1cccc(C2=NCCN2)c1)Nc1cccc(C2=NCCN2)c1 | 3.74% | –
Cc1ccccc1N1CCN(CCc2nnc3n2CCCC3)CC1 | -3.84% | –
CC(C)COC(=O)COc1ccc(Cl)cc1Cl | -2.8% | –
CC(=O)Nc1ncc([N+](=O)[O-])s1 | -1.48% | –
O=C1c2ccccc2-c2ccccc21 | -0.217% [at 79.2 µM] | –
O=C(O)/C=C/c1ccccc1 | – | inactive
CC(=O)OC(C(=O)c1ccccc1)c1ccccc1 (stereo not given) | 0.946% [at 79.2 µM] | –

Compound | activation | Potency
O=C(O)CCNC(=O)c1ccccc1 | -0.141% | –
COc1cc(C=O)ccc1OC(=O)C(C)C | -0.572% | –
CCCCCCCCCCCCC | 2.02% | –
CC(C)=CC(C)(C)C | -0.311% | –
COCCOCCOCCOC | -3.43% | –
O=C(O)c1ccccc1C(=O)Nc1ccc(S(=O)(=O)Nc2nccs2)cc1 | 0.461% | –
CCCCCCCC/C=C\CCCCCCCC(=O)OC[C@@H](O)[C@H]1OC[C@H](O)[C@H]1O | – | inactive
CCCCOC(=O)C(C)OC(=O)CCC (stereo not given) | -1.6% | –
CC(C)(C)NCCO | -1.56% | –
CN=C(NC#N)NCCSCc1csc(N=C(N)N)n1 | 1.31% | –
C1=CCC(c2ccccc2)CC1 (stereo not given) | -0.212% | –
CC(Cl)COP(=O)(OCC(C)Cl)OCC(C)Cl (stereo not given) | -3.33% | –
Nc1c(NC/C=C\COc2cc(CN3CCCCC3)ccn2)c(=O)c1=O | -1.47% | –
C=C(C)C(=O)OCCCCCCOC(=O)C(=C)C | -0.443% | –
C=COCCOCCOC=C | -4.54% | –
O=S(=O)(O)CCO | 1.5% [at 79.2 µM] | –
CCCCC(=O)N(C)C | 2.84% | –
N#CCCOCCOCCC#N | 7.56% | –
CC(C)CCC(=O)CCC(C)C | -1.07% | –
O=[Si]=O | 0.477% | –
